Measurements from the supplement of paper PMC8728848.
Only a selection was taken, and the strongest signals are over-represented in it overall.

Assays:
Test in all cases: glycan array binding signal (z-score within array); higher = stronger binding
Conditions in all cases: glycan notation: IUPAC condensed, linker removed
Fuc(a1-2)Gal(b1-3)GalNAc = molecular target: Fuc(a1-2)Gal(b1-3)GalNAc
Outline: (§1)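 Glycan array data came from 3228 arrays in the Consortium for Functional Glycomics database, and only arrays with an available protein sequence were kept. Glycan names were put into IUPAC-condensed notation, and columns mapping to the same glycan were averaged. The binding signal is a within-array Z-score, averaged across arrays of one protein sequence run at different concentrations or buffers and across linkers. A negative Z-score can be read as non-binding.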

[1] = molecular target: Fuc(a1-2)Gal(b1-3)GalNAc(b1-4)[Neu5Ac(a2-3)]Gal(b1-4)Glc
Outline: as §1

[2] = molecular target: Fuc(a1-2)Gal(b1-3)GlcNAc(b1-3)[Gal(b1-4)GlcNAc(b1-6)]Gal(b1-4)Glc
Outline: as §1

[3] = molecular target: Fuc(a1-2)Gal(b1-4)[Fuc(a1-3)]GlcNAc(b1-3)Gal(b1-4)[Fuc(a1-3)]GlcNAc
Outline: as §1

[4] = molecular target: Fuc(a1-2)[Gal(a1-3)]Gal(b1-4)Glc
Outline: as §1

[5] = molecular target: Fuc(a1-2)[GalNAc(a1-3)]Gal(b1-4)GlcNAc(b1-2)Man(a1-3)[Fuc(a1-2)[GalNAc(a1-3)]Gal(b1-4)GlcNAc(b1-2)Man(a1-6)]Man(b1-4)GlcNAc(b1-4)[Fuc(a1-6)]GlcNAc
Outline: as §1

[6] = molecular target: Fuc(a1-2)[GalNAc(a1-3)]Gal(b1-4)GlcNAc(b1-3)GalNAc
Outline: as §1

[7] = molecular target: Fuc(a1-3)[Gal(b1-4)]Glc6S
Outline: as §1

[8] = molecular target: Fuc(a1-3)[Gal3S(b1-4)]Glc
Outline: as §1

Gal(a1-3)Gal = molecular target: Gal(a1-3)Gal
Outline: as §1

[9] = molecular target: Gal(a1-3)[Gal(a1-4)]Gal(b1-4)GlcNAc
Outline: as §1

[10] = molecular target: Gal(b1-3)GlcNAc(b1-3)Gal(b1-3)GlcNAc
Outline: as §1

[11] = molecular target: Gal(b1-3)GlcNAc(b1-3)Gal(b1-4)GlcNAc(b1-2)Man(a1-3)[Gal(b1-3)GlcNAc(b1-3)Gal(b1-4)GlcNAc(b1-2)Man(a1-6)]Man(b1-4)GlcNAc(b1-4)GlcNAc
Outline: as §1

[12] = molecular target: Gal(b1-3)GlcNAc(b1-3)Gal(b1-4)GlcNAc(b1-3)Gal(b1-4)GlcNAc(b1-2)[Gal(b1-3)GlcNAc(b1-3)Gal(b1-4)GlcNAc(b1-3)Gal(b1-4)GlcNAc(b1-6)]Man(a1-6)[Gal(b1-3)GlcNAc(b1-3)Gal(b1-4)GlcNAc(b1-3)Gal(b1-4)GlcNAc(b1-2)Man(a1-3)]Man(b1-4)GlcNAc(b1-4)[Fuc(a1-6)]GlcNAc
Outline: as §1

[13] = molecular target: Gal(b1-3)[Neu5Ac(a2-6)]GalNAc
Outline: as §1

Gal(b1-4)GlcNAc(b1-2)Man = molecular target: Gal(b1-4)GlcNAc(b1-2)Man
Outline: as §1

[14] = molecular target: Gal(b1-4)GlcNAc(b1-2)Man(a1-6)Man(b1-4)GlcNAc(b1-4)GlcNAc
Outline: as §1

[15] = molecular target: Gal(b1-4)GlcNAc(b1-2)[Gal(b1-4)GlcNAc(b1-4)]Man(a1-3)[Gal(b1-4)GlcNAc(b1-2)[Gal(b1-4)GlcNAc(b1-6)]Man(a1-6)]Man(b1-4)GlcNAc(b1-4)GlcNAc
Outline: as §1

[16] = molecular target: Gal(b1-4)GlcNAc(b1-2)[Gal(b1-4)GlcNAc(b1-4)]Man(a1-3)[GlcNAc(b1-4)][Gal(b1-4)GlcNAc(b1-2)[Gal(b1-4)GlcNAc(b1-6)]Man(a1-6)]Man(b1-4)GlcNAc(b1-4)GlcNAc
Outline: as §1

[17] = molecular target: Gal(b1-4)GlcNAc(b1-3)Gal(b1-3)GalNAc
Outline: as §1

[18] = molecular target: Gal(b1-4)GlcNAc(b1-3)Gal(b1-4)GlcNAc(b1-2)Man(a1-3)[Gal(b1-4)GlcNAc(b1-3)Gal(b1-4)GlcNAc(b1-2)Man(a1-6)]Man(b1-4)GlcNAc(b1-4)GlcNAc
Outline: as §1

[19] = molecular target: Gal(b1-4)GlcNAc(b1-3)Gal(b1-4)GlcNAc(b1-2)Man(a1-3)[Gal(b1-4)GlcNAc(b1-3)Gal(b1-4)GlcNAc(b1-2)Man(a1-6)]Man(b1-4)GlcNAc(b1-4)[Fuc(a1-6)]GlcNAc
Outline: as §1

[20] = molecular target: Gal(b1-4)GlcNAc(b1-3)Gal(b1-4)GlcNAc(b1-3)Gal(b1-4)GlcNAc
Outline: as §1

[21] = molecular target: Gal(b1-4)GlcNAc(b1-3)Gal(b1-4)GlcNAc(b1-3)Gal(b1-4)GlcNAc(b1-2)[Gal(b1-4)GlcNAc(b1-3)Gal(b1-4)GlcNAc(b1-3)Gal(b1-4)GlcNAc(b1-6)]Man(a1-6)[Gal(b1-4)GlcNAc(b1-3)Gal(b1-4)GlcNAc(b1-3)Gal(b1-4)GlcNAc(b1-2)Man(a1-3)]Man(b1-4)GlcNAc(b1-4)[Fuc(a1-6)]GlcNAc
Outline: as §1

[22] = molecular target: Gal(b1-4)GlcNAc(b1-3)Gal(b1-4)GlcNAc(b1-3)Gal(b1-4)GlcNAc(b1-3)Gal(b1-4)GlcNAc(b1-2)Man(a1-3)[Gal(b1-4)GlcNAc(b1-3)Gal(b1-4)GlcNAc(b1-3)Gal(b1-4)GlcNAc(b1-3)Gal(b1-4)GlcNAc(b1-2)Man(a1-6)]Man(b1-4)GlcNAc(b1-4)GlcNAc
Outline: as §1

[23] = molecular target: Gal(b1-4)GlcNAc(b1-6)[Gal(b1-4)GlcNAc(b1-3)]GalNAc
Outline: as §1

[24] = molecular target: Gal3S(b1-4)[Fuc(a1-3)]Glc6S
Outline: as §1

[25] = molecular target: GlcNAc(a1-4)Gal(b1-3)GlcNAc
Outline: as §1

B1: Aap brpt (Staphylococcus epidermidis) (protein)
chain: VDGDPITSTEEIPFDKKREFDPNLAPGTEKVVQKGEPGTKTITTPTTKNPLTGEKVGEGEPTEKITKQPVDEIVHYGGEEIKTGHKDEFDPNAPKGSQTTQPGKPGVKNPDTGEVVTPPVDDVTKYGPVDGDPITSTEEIPFDKKREFDPNLAPGTEKVVQKGEPGTKTITTPTTKNPLTGEKVGEGEPTEKITKQPVDEIVHYGGEEIKPGHKDEFDPNAPKGSQEDVPGKPGVKNPDTGEVVTPPVDDVTKYGPVDGDSITSTEEIPFDKKREFDPNLAPGTEKVVQKGEPGTKTITTPTTKNPLTGEKVGEGEPTEKITKQPVDEIVHYGGEQIPQGHKDEFDPNAPVDSKTEVPGKPGVKNPDTGEVVTPPVDDVTKYGPVDGDSITSTEEIPFDKKREFDPNLAPGTEKVVQKGEPGTKTITTPTTKNPLTGEKVGEGKSTEKVTKQPVDEIVEYGPTK
- glycan array binding signal (z-score) (Fuc(a1-2)Gal(b1-3)GalNAc): -1
- glycan array binding signal (z-score) [1]: -0.026
- glycan array binding signal (z-score) [2]: 0.337
- glycan array binding signal (z-score) [3]: -0.951
- glycan array binding signal (z-score) [4]: -0.658
- glycan array binding signal (z-score) [5]: 0.323
- glycan array binding signal (z-score) [6]: -2.27
- glycan array binding signal (z-score) [7]: 0.738
- glycan array binding signal (z-score) [8]: 0.077
- glycan array binding signal (z-score) (Gal(a1-3)Gal): 2.41
- glycan array binding signal (z-score) [9]: 0.93
- glycan array binding signal (z-score) [10]: -0.56
- glycan array binding signal (z-score) [11]: -0.969
- glycan array binding signal (z-score) [12]: -0.027
- glycan array binding signal (z-score) [13]: 0.106
- glycan array binding signal (z-score) (Gal(b1-4)GlcNAc(b1-2)Man): -0.301
- glycan array binding signal (z-score) [14]: -0.494
- glycan array binding signal (z-score) [15]: 0.481
- glycan array binding signal (z-score) [16]: -0.768
- glycan array binding signal (z-score) [17]: -0.487
- glycan array binding signal (z-score) [18]: 3.34
- glycan array binding signal (z-score) [19]: 0.377
- glycan array binding signal (z-score) [20]: 0.054
- glycan array binding signal (z-score) [21]: 2.44
- glycan array binding signal (z-score) [22]: -0.738
- glycan array binding signal (z-score) [23]: -0.18
- glycan array binding signal (z-score) [24]: 2.61
- glycan array binding signal (z-score) [25]: -0.124
